Pf growth 96h: inhibits malaria parasite growth, 96 h; P. falciparum luciferase reporter growth, 96 h; Potency, µM (top dose mostly 28.7 µM), for inactives: at the top dose activity change, negative = inhibition, hits mostly inhibitors; hit rate 6.9% among 320,000; also: % is scaled to controls: 0 for no effect and ±100 for the full control effect
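Two parasite generations (96 h, 37 C, 5% CO2) of compound exposure in infected erythrocytes (0.05% parasitemia, 2% hematocrit). Luciferase-reporter P. falciparum; decreased luminescence indicates inhibited growth, aimed at apicoplast-acting delayed death.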
Pf growth 48h: P. falciparum growth inhibition at 48 hours (one generation) | P. falciparum luciferase growth in erythrocytes, 48 h | Potency, µM (top dose mostly 28.7 µM), for the others: at the highest dose activity change, negative = inhibition, usual class: inhibitors | hit rate 5.9% among 310,000 | AID 504832; also: % is scaled to controls: 0 for no effect and ±100 for the full control effect
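First compound was added to culture medium, then infected red cells at 0.1% parasitemia and 2% hematocrit (final). After incubation at 37 C under 5% CO2, luciferase detection reagent was dispensed and light output recorded.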
AMA1 RON2 block: inhibitors of Plasmodium falciparum AMA1-RON2 interaction | AlphaScreen AMA1-biotinylated RON2 peptide binding | Potency, µM (doses to about 58.2 µM), for the others: top-dose activity change, negative = inhibition, hits mostly inhibitors | hit rate 0.2% among 360,000;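 also: 0% = vehicle wells and -100% = peptide control; nearly all actives have a fitted effect of over 45% in size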
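AMA1 (3D7) with his tag at 25 nM final met compounds first, then biotinylated RON2 peptide at 25 nM; detection used donor plus acceptor beads, 10 µg/mL apiece, read by AlphaScreen after 30 min at room temperature.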
SARS PLP yeast: blocks SARS-CoV papain-like protease in a yeast assay; S. cerevisiae expressing SARS-CoV PLpro, growth rescue; Potency, µM (series often up to 32.9 µM), without a hit: at the highest dose activity, positive = growth rescue, usual class: activators; hit rate 0.19% among 330,000; calls by dose curve; also: 0% is about no effect; nearly all actives have a fitted effect of over 55% in size
Active calls of the source: *; [ ] = dose if it differs, or a comment. Most compounds without a hit are left out; they make up all but 9.4% or so of the library. Unless noted, calls follow the shape of the dose curve; as a rule, active = well fitted curve in the direction sought with a large enough effect; inconclusive = small, poorly fitted or top-dose-only effect, or another doubt; inactive = no such curve, though single readings can be large; an effect the other way counts as inactive or inconclusive. Potency is read from the fitted curve at half-maximal effect.

COc1ccc(-c2nnc(SCC(=O)N3CCCC3)o2)cc1 was read as Pf growth 96h -18%, Pf growth 48h 83%, AMA1 RON2 block 6% and SARS PLP yeast -1%.
For Cc1ccc(OCCNC(=O)c2cc(C3CC3)nc3c2cnn3C(C)C)cc1 the results were Pf growth 96h inconclusive, Pf growth 48h inconclusive, AMA1 RON2 block -2% and SARS PLP yeast 3%.
`Cc1ccc2c(=O)cc(C(=O)Nc3ccc(S(=O)(=O)Nc4onc(C)c4C)cc3)oc2c1` gave Pf growth 96h 24%, Pf growth 48h 27%, AMA1 RON2 block -2% and SARS PLP yeast 1%.
Screening CCOC(=O)c1cnc(-n2nc(C)cc2C)nc1NNc1ncc(-c2ccccc2)cn1 returned Pf growth 96h 1.7µM*, Pf growth 48h 3.3µM*, AMA1 RON2 block 28% and SARS PLP yeast -1%.
For CCn1cc(C(=O)N2CCc3ccccc32)c(=O)c2cc(S(=O)(=O)N3CCOCC3)ccc21 the results were Pf growth 96h 34%, Pf growth 48h inconclusive, AMA1 RON2 block 11% and SARS PLP yeast 3%.
Screening COCCCNC(=O)C1CCCN(S(=O)(=O)c2cccc3nsnc23)C1 (stereo not drawn) returned Pf growth 96h -19%, Pf growth 48h 9%, AMA1 RON2 block -5% and SARS PLP yeast 7%.
`O=C1CC(c2c(F)cccc2Cl)C2=C(COC2=O)N1` (stereo not drawn) gave Pf growth 96h 33%, Pf growth 48h -13%, AMA1 RON2 block 15% and SARS PLP yeast 0%.
`O=C(N/N=C/c1ccccn1)c1ccc(Cl)c(Cl)c1` gave Pf growth 96h inconclusive, Pf growth 48h 15µM* and SARS PLP yeast 14%.
For COc1cc(NC(=O)C(=O)Nc2ccc3nc4n(c(=O)c3c2)CCCCC4)cc(OC)c1OC the results were Pf growth 96h 0%, Pf growth 48h 7%, AMA1 RON2 block 2% and SARS PLP yeast 1%.
For CN(Cc1ccc(O)cc1)C1CCCCC1 the results were Pf growth 96h -13%, Pf growth 48h -4%, AMA1 RON2 block -1% and SARS PLP yeast -2%.
For COc1ccc(CCNC(=O)Nc2cccc([N+](=O)[O-])c2)cc1 the results were Pf growth 96h 13µM*, Pf growth 48h 17%, AMA1 RON2 block -5% and SARS PLP yeast 1%.
For COCCNC(=O)c1cc2c(=O)[nH]c3ccccc3c2s1 the results were Pf growth 96h 1.2µM*, Pf growth 48h inconclusive, AMA1 RON2 block 2% and SARS PLP yeast 0%.
Screening CC(C(=O)NCC1CCCCC1)N1CCN(S(=O)(=O)c2cccs2)CC1 (stereo not drawn) returned Pf growth 96h inconclusive, Pf growth 48h 9.3µM*, AMA1 RON2 block 5% and SARS PLP yeast 0%.
Screening COc1ccccc1N1C(=O)CC1(C#N)c1ccc(OCc2ccccc2)cc1 (stereo not drawn) returned Pf growth 96h inconclusive, Pf growth 48h inconclusive, AMA1 RON2 block -9% and SARS PLP yeast -14%.
Screening CCOCCCN1CC(C(=O)NCCc2ccccc2)CC1=O (stereo not drawn) returned Pf growth 96h 39%, Pf growth 48h 10%, AMA1 RON2 block -2% and SARS PLP yeast 0%.
Screening Cc1ccc(CC2C(=O)N(c3ncccn3)C(=O)C2C)cc1 (stereo not drawn) returned Pf growth 96h 0.83µM*, AMA1 RON2 block 1% and SARS PLP yeast 3%.
COc1cc(NC(=O)COc2ccc(Cl)cc2)ccc1NC(=O)C(C)C was read as Pf growth 96h -1%, Pf growth 48h 76%, AMA1 RON2 block 2% and SARS PLP yeast 1%.
For CCCCOc1cc(C(=O)NCCN(CC)CC)c2ccccc2n1 the results were Pf growth 96h 10µM*, Pf growth 48h 13µM*, AMA1 RON2 block 11% and SARS PLP yeast -2%.
CCn1cc(C(=O)NCCCN2CCCC(C)C2)c(=O)c2cc(S(=O)(=O)N(C)C3CCCCC3)ccc21 (stereo not drawn) was read as Pf growth 96h 12µM*, Pf growth 48h inconclusive, AMA1 RON2 block 2% and SARS PLP yeast 3%.
For Oc1ccccc1N=Cc1sc2ccccc2c1Cl the results were Pf growth 96h inconclusive, Pf growth 48h inconclusive, AMA1 RON2 block -1% and SARS PLP yeast -57%.
Screening CN1C[C@@H]2C(c3ccc(Cl)nc3)C3(c4cccnc4)CC2(C3)[C@H]1c1ccccc1 (stereo partly drawn) returned Pf growth 96h 10µM*, Pf growth 48h 10µM*, AMA1 RON2 block -9% and SARS PLP yeast 2%.
COc1cccc(C(=O)N2N=C(c3cccc(OC)c3)CC2(O)C(F)(F)F)c1 (stereo not drawn) was read as Pf growth 96h 11%, Pf growth 48h 9%, AMA1 RON2 block 24% and SARS PLP yeast -5%.
Cc1onc(-c2c(F)cccc2Cl)c1C(=O)Nc1nc2c(s1)CCCC2 was read as Pf growth 96h 24%, Pf growth 48h inconclusive, AMA1 RON2 block 14% and SARS PLP yeast 1%.
CCC(SC1=N/C(=C/c2ccccc2)C(=O)N1c1ccccc1)C(=O)Nc1cc(C)on1 (stereo not drawn) was read as Pf growth 96h 10%, Pf growth 48h 5.9µM*, AMA1 RON2 block 1% and SARS PLP yeast -5%.
`CCCN1CCN(CCCNC(=O)C2CCN(c3nnc(-n4cccc4)s3)CC2)CC1` gave Pf growth 96h -9%, Pf growth 48h inconclusive, AMA1 RON2 block -5% and SARS PLP yeast -9%.
For CC/C(=C(\c1ccccc1)c1ccc(OCCN(C)C)cc1)c1ccccc1 the results were Pf growth 96h inconclusive, Pf growth 48h 13µM* and AMA1 RON2 block inconclusive.
Screening CC(C)(C)C1CCc2c(sc(NC(=O)c3cccs3)c2C(N)=O)C1 (stereo not drawn) returned Pf growth 96h -5%, Pf growth 48h 187%, AMA1 RON2 block -11% and SARS PLP yeast 4%.
COc1ccc(-c2nc(-n3c(C)c(C(C)=O)c(C(C)=O)c3C)sc2C)cc1 was read as Pf growth 96h -1%, Pf growth 48h inconclusive, AMA1 RON2 block 11% and SARS PLP yeast -1%.
CCCCN(C)C(=O)Cn1cnc2sc(C)cc2c1=O was read as Pf growth 96h 91%, Pf growth 48h 0%, AMA1 RON2 block -1% and SARS PLP yeast -1%.
`CC(C)NS(=O)(=O)c1cc(F)ccc1CN1C(=O)c2cccnc2C1=O` gave Pf growth 96h 2.1µM*, Pf growth 48h -9%, AMA1 RON2 block 0% and SARS PLP yeast 1%.
COc1ccc(C(=O)C[n+]2ccc3c(c2)nc(-c2ccccc2)n3C)cc1 was read as Pf growth 96h 33%, Pf growth 48h 2.3µM*, AMA1 RON2 block 11% and SARS PLP yeast -15%.
For Cc1[nH]c2ccccc2c1C(=O)CN1CCC2(CC1)OCCO2 the results were Pf growth 96h 0%, Pf growth 48h 0.93µM*, AMA1 RON2 block 22% and SARS PLP yeast 3%.
O=C(CN1CCC(NC(=O)c2ccc(F)cc2)CC1)NCc1ccccc1F was read as Pf growth 96h 54%, Pf growth 48h -12%, AMA1 RON2 block 20% and SARS PLP yeast 7%.
For Cn1ccnc1SCCNC(=O)CCc1nnc(CCc2ccccc2)o1 the results were Pf growth 96h 10µM*, Pf growth 48h 13%, AMA1 RON2 block 18% and SARS PLP yeast 0%.
Cc1ccc(C)c(N(C(=O)c2snc(C(N)=O)c2N)C(C(=O)NCC2CCCO2)c2ccc(C)o2)c1 (stereo not drawn) was read as Pf growth 96h 20%, Pf growth 48h inconclusive, AMA1 RON2 block 14% and SARS PLP yeast 0%.
CCOC(=O)C1CCN(CC(O)COCc2ccc3c(c2)OCO3)CC1 (stereo not drawn) was read as Pf growth 96h 0%, Pf growth 48h 11%, AMA1 RON2 block 1% and SARS PLP yeast 4%.
